The nature of assay [1]: Nuclear factor erythroid 2-related factor 2/antioxidant responsive element (Nrf2/ARE) small molecule agonists: qHTS cell viability counter screen in human keratinocytes (AID 1919968; active = well fitted curve in the direction sought with a large enough effect in the repeat runs; an effect the other way counts as inactive or inconclusive; also: nearly all actives have a fitted effect of over 55% in size). In a few lines:
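Stably transfected HaCaT (KeratinoSens), 1,500/well. Test agents in DMSO were applied for 23 h, 37 C/5% CO2. CellTiter-Fluor was incubated 1 h before the fluorescence read.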
A general note: qHTS replaces the single test concentration by a dilution series.

The nature of assay [2]: Nuclear factor erythroid 2-related factor 2/antioxidant responsive element (Nrf2/ARE) small molecule agonists: luciferase reporter gene qHTS assay in human keratinocytes (AID 1919969). Also: nearly all actives have a fitted effect of over 35% in size. Also: potency is read from the fitted curve at half-maximal effect. Background: In a reporter assay the amount or activity of a reporter protein is the signal.
In assay [3] the target is Gonadotropin-releasing hormone receptor (Homo sapiens) (UniProt P30968). In words: Human gonadotropin-releasing hormone receptor (GnRHR) small molecule agonists, calcium flux assay in GnRHR-HEK293 cells (AID 1920063). Also: nearly all actives have a fitted effect of over 35% in size. An outline of the steps:
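Stable human GnRHR HEK293 line. 18 h plating, then calcium dye for 1 h at 37 C. Agonist-mode compound addition from DMSO stocks; fluorescence monitored 3 min.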
Background: Calcium assays in cells follow changes in intracellular calcium, usually with a dye or a luminescent sensor.

The target in assay [4] is KiSS-1 receptor (Homo sapiens) (UniProt Q969F8). In words: Human kisspeptin (KISS1R) small molecule agonists, calcium flux assay in KISS1R-HEK293 cells (AID 1920064; active = well fitted curve in the direction sought with a large enough effect in the repeat runs; an effect the other way counts as inactive or inconclusive). An outline of the steps: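 After overnight (18 h) culture at 37 C/5% CO2, human KISS1R-HEK293 cells received calcium dye for 1 h, then test compound; emission at 540 nm (excitation 480 nm) was tracked for 3 min.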

Assay [5] is described as follows: G protein-coupled receptor (GPCR) small molecule agonists, calcium flux assay: HEK293 wild type cell line counter screen (AID 1920065). In a few lines:
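Following 18 h incubation at 37 C/5% CO2, plates got calcium dye for 1 h; compounds, ATP or DMSO were then pinned in and fluorescence followed kinetically (480/540 nm).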

A short description of assay [6]: p53 small molecule agonists, cell-based qHTS assay with human liver microsomes (AID 1963577). An outline of the steps:
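p53RE-bla cells, 4,000/well, compound added after 5 h, with human liver microsomes 0.5 mg/mL and NADPH 0.5 mg/mL final; 16 h at 37 C, then LiveBLAzer 2 h RT, fluorescence.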

Assay [7] in a line: p53 small molecule agonists, cell-based qHTS assay with rat liver microsomes (AID 1963578). An outline of the steps:
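p53RE-bla cells, 4,000/well, pre-incubated 5 h, then given compounds plus rat liver microsomes (0.5 mg/mL final) and NADPH (0.5 mg/mL final). Incubation 16 h at 37 C; beta-lactamase reporter read by LiveBLAzer fluorescence after 2 h at room temperature.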

Assay [8] is described as follows: p53 small molecule agonists, cell-based qHTS assay with human liver microsomes: qHTS cell viability counter screen (AID 1963579). Also: nearly all actives have a fitted effect of over 45% in size. An outline of the steps: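 p53RE-bla cells, 4,000/well, dosed 5 hours after plating, with human liver microsomes (0.5 mg/mL final) plus NADPH (0.5 mg/mL final), 16 hours at 37 C. Viability read as CellTiter-Glo luminescence after 30 min at room temperature.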

Assay [9] in a line: p53 small molecule agonists, cell-based qHTS assay with rat liver microsomes: qHTS cell viability counter screen (AID 1963580). Also: nearly all actives have a fitted effect of over 45% in size. An outline of the steps:
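Cytotoxicity counter screen: intracellular ATP measured by CellTiter-Glo luminescence in the same wells as the beta-lactamase reporter read, on HCT-116 p53RE-bla cells exposed 16 h at 37 C to compounds with rat liver microsomes and NADPH, each 0.5 mg/mL final.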

The nature of assay [10]: p53 small molecule agonists, cell-based qHTS assay: qHTS cell viability counter screen (AID 1963581). Also: nearly all actives have a fitted effect of over 45% in size. In a few lines:
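qHTS counter screen: 16 h compound exposure at 37 C of p53RE-bla HCT-116 cells (4,000 per well, seeded 5 h prior), cell viability by ATP luminescence.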

A short description of assay [11]: p53 small molecule agonists, cell-based qHTS assay (AID 1963582; active = well fitted activation curve with a large enough effect in the signal ratio in the repeat runs, not every such curve was filed as active; the % refers to the signal ratio). In a few lines: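 Measured: fluorescence from cleaved LiveBLAzer substrate. System: p53RE-bla cells, 16 h compound treatment at 37 C, 2 h substrate step at room temperature.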
In assay [12] the target is 5-hydroxytryptamine receptor 2A (Homo sapiens) (UniProt P28223). In words: 5-hydroxytryptamine receptor 2A (HTR2A) small molecule antagonists, cell-based qHTS assay (AID 1963586). Also: nearly all actives have a fitted effect of over 45% in size. An outline of the steps: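 CHO cells stably expressing human HTR2A were plated for 18 h at 37 C, then loaded with calcium dye for 1 h. Compounds were preincubated 5 min at room temperature before DOI (4 nM solution) was added. Kinetic fluorescence was read for 3 min.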

Assay [13] has the same target. In words: 5-hydroxytryptamine receptor 2A (HTR2A) small molecule agonists, cell-based qHTS assay (AID 1963587). Also: nearly all actives have a fitted effect of over 30% in size. An outline of the steps:
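CHO cells stably expressing human HTR2A, plated 18 h, loaded with calcium dye 1 h at 37 C. Agonist mode: compounds added and intracellular calcium fluorescence recorded kinetically for 2 min at 1 sec intervals.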

The target of assay [14] is Muscarinic acetylcholine receptor M1 (Homo sapiens) (UniProt P11229). The assay is described as follows: Cholinergic receptor muscarinic 1 (CHRM1) small molecule antagonists, cell-based qHTS assay (AID 1963588). Also: nearly all actives have a fitted effect of over 40% in size. An outline of the steps: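 Compounds were tested at 15 concentrations in three independent runs. Dye-loaded CHRM1-CHO cells were exposed 5 min at room temperature before stimulation by acetylcholine added at 50nM. Intracellular calcium was read kinetically on FDSS for 3 min.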

Assay [15] deals with Beta-2 adrenergic receptor (Homo sapiens) (UniProt P07550). In words: Adrenergic beta2 receptor (ADRB2) small molecule antagonists, cell-based qHTS assay (AID 1963592). Also: series mostly up to about 92 µM; nearly all actives have a fitted effect of over 50% in size. An outline of the steps:
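Assay format: CHO-ADRB2 cells, 18-20hr seeding at 37C/5% CO2, then compound plus 1nM isoproterenol agonist mix for 0.5hr RT. Homogeneous time-resolved fluorescence cAMP detection after 1hr, expressed as 665/615 nm ratio.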

Assay [16] addresses D(2) dopamine receptor (Homo sapiens) (UniProt P14416). The assay is described as follows: Dopamine D2 receptor (DRD2) small molecule agonists, cell-based qHTS assay (AID 1963594). Also: nearly all actives have a fitted effect of over 35% in size. An outline of the steps:
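HEK293 cells stably expressing human DRD2, pre-treated with PDE inhibitor Ro20-1724 (0.1 mM final) and compound 10 min at room temperature, then stimulated with NKH477 (200nM […]) for 30 min. cAMP read by HTRF (665/620 nm).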

Assay [17] has the same target. The assay is described as follows: Dopamine D2 receptor (DRD2) small molecule antagonists, cell-based qHTS assay (AID 1963595; active = well fitted inhibition curve with a large enough effect in the signal ratio in the repeat runs, with a control signal flat; the % refers to the signal ratio). In a few lines: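 Cells were plated and grown for 24 h at 37 °C. Ro20-1724 (0.1 mM final) went in first, then compound for 10 min. NKH477 (200 nM) with quinpirole (12 nM) followed for 30 min at RT, then HTRF detection reagents for 1 h.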

Assay [18] has as its target Muscarinic acetylcholine receptor M1 (Homo sapiens) (UniProt P11229). In words: Cholinergic receptor muscarinic 1 (CHRM1) small molecule agonists, cell-based qHTS assay (AID 1963589). Also: nearly all actives have a fitted effect of over 35% in size. In a few lines: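 Kinetic fluorescence (1 s intervals) of calcium-sensitive dye in human M1 CHO cells after compound addition; cells pre-incubated 18 h at 37 C/5% CO2 and dye-loaded 1 h.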

The nature of assay [19]: cAMP Responsive Elements (CRE) small molecule agonists, cell-based qHTS assay (AID 1963590). An outline of the steps: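 Test agents in DMSO were incubated 3 h at 37 C/5% CO2 with CRE-bla HEK 293T cells seeded 18 h earlier; LiveBLAzer B/G FRET substrate was added and read after 2 h at room temperature.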
The nature of assay [20]: cAMP Responsive Elements (CRE) small molecule antagonists, cell-based qHTS assay (AID 1963591; active = well fitted inhibition curve with a large enough effect in the signal ratio in the repeat runs, not every such curve was filed as active; the % refers to the signal ratio). An outline of the steps:
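Reporter line CRE-bla HEK 293T in dialyzed-FBS DMEM; cells preincubated 18 h, treated 3 h with compound plus NKH477 (0.25 uM final); LiveBLAzer FRET, 2 h RT.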

Molecules are shown by their SMILES. Unmarked numbers belong to inactive results. Records with an inconclusive call do not appear. Calls of active or inactive are those of the source. Unless noted, calls follow the shape of the full dose curve.

Chain of Gonadotropin-releasing hormone receptor (Homo sapiens) (P30968 whole entry, looked up): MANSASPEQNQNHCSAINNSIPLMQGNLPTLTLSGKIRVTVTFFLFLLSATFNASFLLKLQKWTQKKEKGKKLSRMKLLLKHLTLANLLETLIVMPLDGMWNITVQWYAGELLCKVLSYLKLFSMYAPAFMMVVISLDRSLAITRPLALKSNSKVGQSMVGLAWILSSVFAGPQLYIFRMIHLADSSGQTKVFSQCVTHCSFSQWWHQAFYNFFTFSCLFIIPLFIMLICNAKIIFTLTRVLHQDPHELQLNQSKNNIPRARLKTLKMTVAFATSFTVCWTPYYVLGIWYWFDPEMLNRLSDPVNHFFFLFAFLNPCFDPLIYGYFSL
Chain of KiSS-1 receptor (Homo sapiens) (Q969F8 whole entry, looked up): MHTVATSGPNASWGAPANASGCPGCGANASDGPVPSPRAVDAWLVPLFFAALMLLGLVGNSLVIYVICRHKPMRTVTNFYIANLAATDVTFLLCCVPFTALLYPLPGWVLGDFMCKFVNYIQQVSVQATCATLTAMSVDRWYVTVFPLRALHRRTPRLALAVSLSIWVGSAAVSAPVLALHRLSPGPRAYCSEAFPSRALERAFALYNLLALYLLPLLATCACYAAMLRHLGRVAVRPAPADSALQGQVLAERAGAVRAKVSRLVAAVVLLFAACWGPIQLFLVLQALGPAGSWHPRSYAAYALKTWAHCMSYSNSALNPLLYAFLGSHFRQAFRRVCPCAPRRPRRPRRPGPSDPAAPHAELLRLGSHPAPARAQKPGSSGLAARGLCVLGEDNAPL
Chain of 5-hydroxytryptamine receptor 2A (Homo sapiens) (P28223 whole entry, looked up): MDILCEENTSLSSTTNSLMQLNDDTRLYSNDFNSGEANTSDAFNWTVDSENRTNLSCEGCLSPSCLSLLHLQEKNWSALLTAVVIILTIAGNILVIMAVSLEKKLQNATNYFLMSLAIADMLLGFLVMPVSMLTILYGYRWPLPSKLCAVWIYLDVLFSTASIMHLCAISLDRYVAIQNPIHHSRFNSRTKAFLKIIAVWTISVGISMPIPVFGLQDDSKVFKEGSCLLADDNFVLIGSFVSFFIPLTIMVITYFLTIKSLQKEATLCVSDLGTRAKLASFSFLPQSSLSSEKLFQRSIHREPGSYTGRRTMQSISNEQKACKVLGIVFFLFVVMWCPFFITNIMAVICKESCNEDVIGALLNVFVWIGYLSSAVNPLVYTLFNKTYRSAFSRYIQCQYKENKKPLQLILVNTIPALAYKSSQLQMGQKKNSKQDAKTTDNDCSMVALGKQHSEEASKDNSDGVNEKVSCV
Chain of Beta-2 adrenergic receptor (Homo sapiens) (P07550 whole entry, looked up): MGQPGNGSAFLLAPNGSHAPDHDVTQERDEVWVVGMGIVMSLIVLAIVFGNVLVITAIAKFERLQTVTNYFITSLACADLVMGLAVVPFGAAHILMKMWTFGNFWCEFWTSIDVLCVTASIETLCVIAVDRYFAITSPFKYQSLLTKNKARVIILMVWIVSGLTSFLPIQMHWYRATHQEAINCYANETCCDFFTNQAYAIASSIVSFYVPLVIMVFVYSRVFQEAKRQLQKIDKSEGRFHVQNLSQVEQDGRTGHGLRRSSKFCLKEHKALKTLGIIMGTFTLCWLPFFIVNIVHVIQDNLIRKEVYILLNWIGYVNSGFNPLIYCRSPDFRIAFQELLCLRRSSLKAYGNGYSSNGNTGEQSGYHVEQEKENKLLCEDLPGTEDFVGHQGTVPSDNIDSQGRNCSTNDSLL
Chain of D(2) dopamine receptor (Homo sapiens) (P14416 whole entry, looked up): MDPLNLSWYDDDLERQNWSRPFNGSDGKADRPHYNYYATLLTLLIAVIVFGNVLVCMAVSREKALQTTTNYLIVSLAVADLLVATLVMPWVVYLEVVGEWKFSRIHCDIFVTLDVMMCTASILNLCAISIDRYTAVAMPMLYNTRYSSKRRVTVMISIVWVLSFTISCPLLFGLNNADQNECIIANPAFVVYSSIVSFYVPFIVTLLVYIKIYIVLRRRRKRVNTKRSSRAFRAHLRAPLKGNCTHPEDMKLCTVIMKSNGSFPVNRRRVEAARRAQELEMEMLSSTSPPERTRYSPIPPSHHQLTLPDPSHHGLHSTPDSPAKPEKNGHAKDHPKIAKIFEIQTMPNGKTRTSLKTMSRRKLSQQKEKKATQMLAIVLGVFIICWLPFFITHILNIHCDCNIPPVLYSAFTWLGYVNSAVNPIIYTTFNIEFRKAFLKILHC
Chain of Muscarinic acetylcholine receptor M1 (Homo sapiens) (P11229 whole entry, looked up): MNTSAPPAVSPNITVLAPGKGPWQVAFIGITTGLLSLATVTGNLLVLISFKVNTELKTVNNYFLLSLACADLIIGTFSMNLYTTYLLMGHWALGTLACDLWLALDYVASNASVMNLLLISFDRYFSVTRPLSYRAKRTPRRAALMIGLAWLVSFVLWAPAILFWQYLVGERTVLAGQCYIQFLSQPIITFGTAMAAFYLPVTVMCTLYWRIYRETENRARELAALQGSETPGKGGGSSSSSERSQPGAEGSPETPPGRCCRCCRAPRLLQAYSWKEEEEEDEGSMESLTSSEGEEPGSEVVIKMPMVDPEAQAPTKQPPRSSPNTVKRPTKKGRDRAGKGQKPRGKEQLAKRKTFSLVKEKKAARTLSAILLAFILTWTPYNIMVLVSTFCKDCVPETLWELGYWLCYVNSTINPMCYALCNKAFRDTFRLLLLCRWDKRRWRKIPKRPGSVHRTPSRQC

Turning to `CS(=O)(=O)c1ccc(C(=O)C2C(=O)CCCC2=O)c(Cl)c1COCC(F)(F)F`, the Potency entry in [1], in assay [2], in assay [3], in assay [4], in assay [5] and in [6] was “inactive” in each case. Besides, the Potency result in assay [7], in [8], in assay [9], in assay [10], in assay [11] and in [12] was “inactive” in each case. In addition, the Potency result in [13], in assay [14], in assay [15], in [16] and in assay [17] was “inactive” each time.
On to `CC#Cc1cc(C)nc(Nc2ccccc2)n1`, for which the Potency result in assay [1], in [3], in [4], in assay [5], in assay [6] and in assay [7] was “inactive” in each case. Moreover, the Potency result in assay [8], in [9], in assay [10], in assay [11], in [13] and in [14] was “inactive” each time. For the same molecule, the Potency entry in assay [18], in assay [19], in assay [20] and in assay [17] was “inactive” throughout. Moreover, in [2], the Potency is 48.5 µM (active).
As to `CN(C)c1ccc(N=Nc2ccccc2)cc1`, the Potency entry in assay [1], in assay [3], in assay [4], in assay [5], in [6] and in assay [7] was “inactive” throughout. The Potency entry in [8], in assay [9], in assay [10], in [11], in [12] and in assay [13] was “inactive” throughout. Further, the Potency result in assay [14], in assay [18], in [20], in assay [15], in assay [16] and in assay [17] was “inactive” throughout. In assay [2], the Potency was 3.07 µM (active).
Consider `CC(C)[C@@H](Nc1ccc(C(F)(F)F)cc1Cl)C(=O)OC(C#N)c1cccc(Oc2ccccc2)c1` (stereo partly drawn), for which the Potency entry in assay [1], in assay [2], in assay [3], in [4], in assay [5] and in [6] was “inactive” throughout. Moreover, the Potency result in assay [7], in assay [8], in [9], in assay [10], in assay [11] and in assay [12] was “inactive” throughout. The Potency result in [13], in assay [14], in assay [18], in [20], in [15] and in assay [16] was “inactive” throughout.
Regarding `BrCCCCBr`, the Potency result in [1], in [2], in [3], in assay [4], in [5] and in assay [6] was “inactive” throughout. The Potency entry in [7], in assay [8], in assay [9], in [10], in [11] and in assay [12] was “inactive” in each case. For the same molecule, the Potency entry in assay [13], in assay [14], in assay [18], in assay [19], in assay [15] and in assay [16] was “inactive” each time. For the same molecule, in assay [17], the Potency entry was “inactive”.
For `O=[N+]([O-])c1ccc(CCl)cc1`, the Potency result in assay [1], in assay [3], in assay [4], in [5], in [6] and in [7] was “inactive” each time. The Potency entry in assay [8], in [9], in assay [10], in assay [11], in [13] and in assay [14] was “inactive” throughout. Also, the Potency entry in assay [18], in assay [20], in assay [15], in assay [16] and in [17] was “inactive” each time. In assay [2], the Potency is 60.1 µM (active).
